Assay results from PubChem BioAssay (NCATS).
Records with an inconclusive call do not appear. The source made the active and inactive calls. The call rests on the fitted dose curve; in most records, active means well fitted curve in the direction sought with a large enough effect; inconclusive means small, poorly fitted or top-dose-only effect, or another doubt; inactive means no such curve, though single readings can be large; an effect the other way counts as inactive or inconclusive.

Legend:
[1] = Quantitative High-Throughput drug screen in 47 multiple myeloma cell lines against the NCATS MIPE library collection: FR4_PLB cell viability assay (AID 1918924; further: nearly all actives have a fitted effect of over 35% in size; further: potency means the concentration at half of the fitted maximal effect)
Outline: (§1)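 Luminescent ATP measurement with CellTiter-Glo gives viability, scaled between DMSO-only wells (100%) and media-only wells (0%). Cells, 500 per well, faced library compounds for 48 hours at 37C.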

[2] = Quantitative High-Throughput drug screen in 47 multiple myeloma cell lines against the NCATS MIPE library collection: Delta47_JCRB cell viability assay (AID 1918925; further: nearly all actives have a fitted effect of over 45% in size; further: potency means the concentration at half of the fitted maximal effect)
Outline: (§2)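 qHTS of the MIPE 4.0 collection: 500 myeloma cells/well, 48 h drug exposure at 37C in 5% CO2, then CellTiter-Glo for 5 min at room temperature before luminescence reading.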

[3] = Quantitative High-Throughput drug screen in 47 multiple myeloma cell lines against the NCATS MIPE library collection: EJM_DSMZ cell viability assay (AID 1918926; further: nearly all actives have a fitted effect of over 30% in size; further: potency means the concentration at half of the fitted maximal effect)
Outline: as §2

[4] = Quantitative High-Throughput drug screen in 47 multiple myeloma cell lines against the NCATS MIPE library collection: AMO1_DSMZ cell viability assay (AID 1918927; further: nearly all actives have a fitted effect of over 30% in size; further: potency means the concentration at half of the fitted maximal effect)
Outline: as §2

[5] = Quantitative High-Throughput drug screen in 47 multiple myeloma cell lines against the NCATS MIPE library collection: Karpas620_DSMZ cell viability assay (AID 1918959); further: nearly all actives have a fitted effect of over 30% in size; further: potency means the concentration at half of the fitted maximal effect
Outline: as §1

[6] = Quantitative High-Throughput drug screen in 47 multiple myeloma cell lines against the NCATS MIPE library collection: KMM1_JCRB cell viability assay (AID 1918960); further: nearly all actives have a fitted effect of over 30% in size; further: potency means the concentration at half of the fitted maximal effect
Outline: (§3)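 ATP readout (CellTiter-Glo), 48 h drug incubation, 37 °C/5% CO2, 500 cells per well; normalisation to DMSO (100%) and media-only (0%) controls.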

[7] = Quantitative High-Throughput drug screen in 47 multiple myeloma cell lines against the NCATS MIPE library collection: KHM11_PLB cell viability assay (AID 1918962); further: nearly all actives have a fitted effect of over 35% in size; further: potency means the concentration at half of the fitted maximal effect
Outline: as §1

[8] = Quantitative High-Throughput drug screen in 47 multiple myeloma cell lines against the NCATS MIPE library collection: JIM3_ECACC cell viability assay (AID 1918963; further: nearly all actives have a fitted effect of over 35% in size; further: potency means the concentration at half of the fitted maximal effect)
Outline: as §1

[9] = Quantitative High-Throughput drug screen in 47 multiple myeloma cell lines against the NCATS MIPE library collection: ARP1_JJKsccF8 cell viability assay (AID 1918928; further: nearly all actives have a fitted effect of over 40% in size; further: potency means the concentration at half of the fitted maximal effect)
Outline: as §3

[10] = Quantitative High-Throughput drug screen in 47 multiple myeloma cell lines against the NCATS MIPE library collection: INA6_PLB cell viability assay (AID 1918965; further: nearly all actives have a fitted effect of over 55% in size; further: potency means the concentration at half of the fitted maximal effect)
Outline: (§4)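 Steps: seed 500 cells per well; pin-transfer MIPE 4.0 library; incubate 48 h at 37C, 5% CO2, humidified; add CellTiter-Glo, 5 min room temperature; read luminescence.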

[11] = biological target: Phospholipid hydroperoxide glutathione peroxidase GPX4 (Homo sapiens) (UniProt P36969); experiment: Primary qHTS Assay for Inhibitors of Recombinant Selenoprotein Glutathione Peroxidase 4 (GPX4) (AID 1845192); further: nearly all actives have a fitted effect of over 65% in size; further: potency means the concentration at half of the fitted maximal effect
Outline: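 NADPH consumption, followed by fluorescence at 340/450 nm between 0 and 15 min, reports GPX4 activity via coupled glutathione reductase (100 nM). Enzyme 200 nM was pre-exposed to compound 30 min; 0.5 mM cumene hydroperoxide and 1 mM GSH served as substrates.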

[12] = Quantitative High-Throughput drug screen in 47 multiple myeloma cell lines against the NCATS MIPE library collection: ARD_JJKsccE7 cell viability assay (AID 1918929; further: potency means the concentration at half of the fitted maximal effect)
Outline: as §2

[13] = Quantitative High-Throughput drug screen in 47 multiple myeloma cell lines against the NCATS MIPE library collection: JIM1_ECACC cell viability assay (AID 1918964; further: potency means the concentration at half of the fitted maximal effect)
Outline: as §2

[14] = Quantitative High-Throughput drug screen in 47 multiple myeloma cell lines against the NCATS MIPE library collection: JJN3_DSMZ cell viability assay (AID 1918966; further: nearly all actives have a fitted effect of over 50% in size; further: potency means the concentration at half of the fitted maximal effect)
Outline: as §2

[15] = Primary fluorescence-based thiol-reactive (MSTI) qHTS assay for identification of artifact compounds. (AID 1845221);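 further: thiol-reactive compounds lower the probe fluorescence signal; nearly all actives have a fitted effect of over 65% in size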
Outline: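 One-hour, room-temperature, dark incubation of compound with 4 uM MSTI in PBS (pH 7.4, 2% DMSO) precedes a fluorescence read at 525 nm excitation, 598 nm emission; Hill-equation fitting yields concentration-response values.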

[16] = test system: Nanoluciferase (engineered Oplophorus gracilirostris luciferase); experiment: Primary Nanoluciferase (NLuc) qHTS assay for identification of artifact compounds. (AID 1845222);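 further: NLuc secreted into diluted conditioned medium of S16 cells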
Outline: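 NLuc from S16 cell medium (1:55) plus test compounds, 15 min, room temperature. Luminescence after Nano-Glo (1:100) addition, 5 min.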

[17] = Primary redox qHTS assay for identification of artifact compounds. (AID 1845223)
Outline: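 Amplex Red (25 uM) and HRP (250 mU/mL) in HBSS, with compounds for 15 min, then 250 uM DTT for 30 min, room temperature, dark. Fluorescence 525/598 nm read; normalized to DMSO and 10 uM DA3003; Hill fit.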

[18] = Quantitative High-Throughput drug screen in 47 multiple myeloma cell lines against the NCATS MIPE library collection: Karpas417_ECACC cell viability assay (AID 1918961); conditions: Karpas417 myeloma viability, CellTiter-Glo ATP luminescence, 48 h; viability (% of DMSO): at 45.8 µM (top of the series); further: potency means the concentration at half of the fitted maximal effect
Outline: as §4

Phospholipid hydroperoxide glutathione peroxidase GPX4 (Homo sapiens), sequence (P36969 whole entry, looked up): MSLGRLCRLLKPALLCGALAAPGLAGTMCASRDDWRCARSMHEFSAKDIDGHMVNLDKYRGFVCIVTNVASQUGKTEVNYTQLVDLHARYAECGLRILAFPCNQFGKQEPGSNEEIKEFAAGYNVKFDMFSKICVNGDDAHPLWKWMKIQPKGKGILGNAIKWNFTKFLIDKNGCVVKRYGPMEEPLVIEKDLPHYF

Structure (SMILES)	Potency [1]	Potency [2]	Potency [3]	Potency [4]	Potency [5]	Potency [6]	Potency [7]	Potency [8]	Potency [9]	Potency [10]	Potency [11]	Potency [12]	Potency [13]	Potency [14]	Potency [15]	Potency [16]	outcome [17]	Potency [18]
CCC(=O)O[C@]1(C(=O)CO)CC[C@H]2[C@@H]3CCC4=CC(=O)CC[C@]4(C)[C@@H]3CC[C@@]21C	inactive	inactive	inactive	inactive	inactive	inactive	inactive	inactive										
COC[C@@H](c1ccc(C(F)(F)F)cc1)N1CCN(C2(C)CCN(C(=O)c3c(C)ncnc3C)CC2)C[C@H]1C	inactive	23.5 µM (active)	inactive	16.6 µM (active)			inactive		inactive	26.4 µM (active)								
NS(=O)(=O)c1ccc(NC2=CC(=O)c3ccccc3C2=O)cc1	2.96 µM (active)	18.7 µM (active)	inactive	0.59 µM (active)	1.66 µM (active)			18.7 µM (active)	2.64 µM (active)	11.8 µM (active)	inactive	2.64 µM (active)						
Cc1ccc(C(=O)Nc2cccc(C(F)(F)F)c2)cc1Nc1nc(-c2cccnc2)nc2c1cnn2C	9.35 µM (active)	5.26 µM (active)	18.7 µM (active)				13.2 µM (active)	10.5 µM (active)	10.5 µM (active)	11.8 µM (active)	inactive	inactive	inactive	18.7 µM (active)				
O=C(Nc1cc(Cl)cc2c1[nH]c1cnccc12)c1cccnc1	1.87 µM (active)	4.18 µM (active)	10.5 µM (active)	inactive		6.62 µM (active)		inactive	13.2 µM (active)	16.6 µM (active)	inactive	inactive						
NC(=O)c1cccc2[nH]c(-c3ccc([C@H]4CCCN4)cc3F)nc12	inactive		inactive					14.8 µM (active)		14.8 µM (active)					inactive	inactive	inactive	
N#C[C@H]1C[C@H]2C[C@@H]2N1C(=O)[C@@H](N)C12CC3CC(CC(O)(C3)C1)C2	inactive		inactive	inactive		inactive	inactive	inactive	3.72 µM (active)		inactive	inactive	inactive					
CC(C)=CC[C@@H](O)C1=CC(=O)c2c(O)ccc(O)c2C1=O	0.662 µM (active)		0.418 µM (active)	4.18 µM (active)	9.35 µM (active)			16.6 µM (active)	1.32 µM (active)		16.1 µM (active)			0.372 µM (active)				1.18 µM (active)
CCc1ccc(OCc2ccccc2C(=O)Nc2ccc3nc(C)cc(N)c3c2)cc1	8.33 µM (active)	1.18 µM (active)	7.43 µM (active)	3.32 µM (active)		2.64 µM (active)	2.35 µM (active)	2.64 µM (active)	7.43 µM (active)	2.64 µM (active)		2.64 µM (active)	2.64 µM (active)	6.62 µM (active)				1.87 µM (active)
COc1cccc([C@@H](C)NCCCc2ccccc2Cl)c1			inactive				inactive	inactive	inactive		inactive			inactive				
c1cc(-c2sc(-c3ccncc3)c(-c3ccncc3)c2-c2ccncc2)ccn1					inactive				inactive		inactive			16.6 µM (active)				
CC(=Cc1ccccc1)C=C1SC(=S)N(CC(=O)O)C1=O	inactive	inactive	inactive	inactive		inactive	inactive	inactive		inactive		inactive						
O=C(Nc1ccccc1Br)N[C@@H]1CCN(c2ccc(C(F)(F)F)cn2)C1	inactive					inactive	14.8 µM (active)	18.7 µM (active)		16.6 µM (active)	inactive							inactive
O=C(NCc1ccncc1)C12C[C@H]3C[C@@H](C1)CC(c1ccc(Cl)cc1)(C3)C2	14.8 µM (active)			9.35 µM (active)	9.35 µM (active)	23.5 µM (active)	inactive	23.5 µM (active)			inactive	18.7 µM (active)	13.2 µM (active)					
NS(=O)(=O)c1cccc2c1C(=O)c1cccc(O)c1C2=O	0.935 µM (active)	0.418 µM (active)	0.935 µM (active)	0.166 µM (active)	0.148 µM (active)	0.264 µM (active)	0.662 µM (active)	0.187 µM (active)	0.332 µM (active)	0.148 µM (active)	inactive	0.264 µM (active)	0.209 µM (active)	0.264 µM (active)				
O=C1c2ccccc2-[n+]2ccc3c([nH]c4ccccc43)c21	1.32 µM (active)	1.32 µM (active)	1.48 µM (active)	5.9 µM (active)	3.72 µM (active)	3.72 µM (active)	2.35 µM (active)	0.59 µM (active)	2.09 µM (active)		inactive	7.43 µM (active)	3.72 µM (active)					8.33 µM (active)
